# An excerpt weighted towards active compounds, which were near 19% of everything screened.
# HT1080NT lethal: kills 2HG-producing HT-1080-NT fibrosarcoma cells; HT-1080-NT fibrosarcoma viability, CellTiter-Glo ATP luminescence, 48 h; 360,000 compounds, 1.6% hits; Potency, µM (series often up to 46.1 µM), without a hit: top-dose activity, negative = less viability, hits mostly cytotoxic;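 note: NT is the 2HG producing partner of a matched IDH1 knockdown line; potency is the fitted concentration of half-maximal effect; 0% = DMSO-treated cells and -100% = media-only wells without cells; nearly all actives have a fitted effect of over 55% in size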
#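 Compounds were tested in concentration-response format on HT-1080-NT cells for 48 hours at 37 degrees C. Cell viability came from CellTiter-Glo luminescence; curves were classified by r2, response magnitude and activity.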
# IL-1B inflam inh: inflammasome signaling inhibition, IL-1 beta readout | THP-1 LPS/ATP IL-1B secretion, AlphaLISA, 16 h; active compounds read low | activity change, % at 57.5 µM | 360,000 compounds, 4.7% hits; in the data active = activity change below about -50%; inconclusive = mostly about -30% to -49%
#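 Secreted IL-1B measured by AlphaLISA bead assay after 16 h compound exposure of THP-1 cells; compounds (final up to 57.5 uM) added 1 h before LPS (250 ng/mL) and ATP (1.25 mM) stimulation; lower signal means less secretion.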
# HT1080 IDH1KD tx: kills HT-1080 cells with IDH1 knockdown | HT-1080 IDH1 knockdown viability, ATP luminescence, 48 h | Potency, µM (highest dose often 46.1 µM), for inactives: at the highest dose activity, negative = toxicity, most hits filed as cytotoxic | 360,000 compounds, 2% hits;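 note: potency is the fitted concentration of half-maximal effect; 0% = DMSO wells and -100% = cell-free medium wells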
#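 Luminescent ATP read-out (CellTiter-Glo, 10 min at room temperature) after 48 h compound exposure at 37 °C gave viability of IDH1-knockdown HT-1080 cells. Activity was normalised to DMSO and cell-free wells, then fitted as concentration-response curves.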
# DT40 TDP1 CPT: growth inhibition of DT40 Tdp1-/-;hTDP1 cells with camptothecin (screen for TDP1 inhibitors); Potency, µM (doses to about 46.2 µM), inactives show at the top dose activity change, negative = growth inhibition, hits mostly inhibitors; chicken DT40 Tdp1-/-;hTDP1 cells + 20 nM CPT, ATP luminescence, 48 h; 420,000 compounds, 12% hits; AID 686979; note: potency is the fitted concentration of half-maximal effect; nearly all actives have a fitted effect of over 55% in size
#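 Chicken DT40 Tdp1-/- cells complemented with human TDP1, 400 cells/well, exposed to compounds plus 20 nM camptothecin for at least 48 h at 37 C; viability read as ATP content by CellTiter-Glo luminescence.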
# TDP1 cell noCPT: qHTS for Inhibitors of human tyrosyl-DNA phosphodiesterase 1 (TDP1): qHTS in cells in absence of CPT | DT40 Tdp1-/- hTDP1 cells, no CPT, ATP luminescence, 48 h | Potency, µM (highest dose often 46.2 µM), without a hit: at the top dose activity change, negative = growth inhibition, most hits filed as inhibitors | 420,000 compounds, 15% hits; note: potency is the fitted concentration of half-maximal effect; nearly all actives have a fitted effect of over 55% in size
#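 Camptothecin absent (DMSO only). Human TDP1-complemented DT40 knockout cells, 400 cells/well, 37 °C for minimum 48 hr; ATP measured via CellTiter-Glo, 30 min dark incubation, luminescence.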
# Starred values were filed as active, the others as inactive; i = inactive; ? = inconclusive; nt = not tested or not shown; [ ] = dose if it differs, or a comment. Unless noted, calls come from the whole dose curve; as a rule, active = well fitted curve in the direction sought with a large enough effect; inconclusive = small, poorly fitted or top-dose-only effect, or another doubt; inactive = no such curve, though single readings can be large; an effect the other way counts as inactive or inconclusive. Unless noted, % is set by controls: 0 for no effect and ±100 for the full control effect.
SMILES,HT1080NT lethal,IL-1B inflam inh,HT1080 IDH1KD tx,DT40 TDP1 CPT,TDP1 cell noCPT
C=CCc1cc(C(=O)N2CCCCC2)ccc1O,-0.2%,-2.1,-2.3%,?,?
CC(C)c1ccc(NC(=O)C2CCN(S(C)(=O)=O)CC2)cc1,-8.8%,-5.5,-7.5%,?,?
COC(=O)c1cc2oc3ccccc3c2n1Cc1nc(-c2ccccc2Cl)oc1C,nt,nt,nt,-16.9%,-15.6%
CC(C)N(C(=O)CSc1nc2ccccc2n1Cc1ccccc1)C(C)C,5.1%,8.9,3.2%,?,?
Cc1c(C)c2c(c(C)c1O)CCC(C)(COc1ccc(CC3SC(=O)NC3=O)cc1)O2 (configuration not stated),nt,nt,nt,13µM*,13µM*
Cc1ccc(OCC(=O)NNC(=O)C2CCCO2)c(C)c1 (configuration not stated),-3.6%,-5.0,2.6%,7.6%,-15.4%
Cc1ccc(/C=C2/CNC/C(=C/c3ccc(C)cc3)C2=O)cc1,14.6µM*,-106.3*,23.1µM*,7.31µM*,13µM*
CC(C(=O)NCc1ccco1)n1cc([N+](=O)[O-])cn1 (configuration not stated),23.2%,8.4,14.9%,44.1%,34.2%
O=C(NCCCN1CCOCC1)c1cc(-c2ccccc2)nc2ccccc12,0.3%,-8.2,4.7%,0.7%,-28.6%
CC1CCN(c2c(NCC3CCC(C(=O)NCCc4ccc(Cl)cc4)CC3)c(=O)c2=O)CC1 (configuration not stated),1.6%,?,-5.8%,?,-83.7%
O=C(NCc1ccccc1)C(=O)NCC1OCCN1C(=O)c1ccc(Cl)cc1 (configuration not stated),12.8%,-19.0,15.9%,-10.7%,-22.6%
CN(C)CCCNc1ncc(C(F)(F)F)cc1Cl,9.4%,-1.1,6.9%,3.6%,-3.4%
COc1ccc(NS(=O)(=O)c2ccc(N3CCCC3)c(N)c2)cc1,-20.9%,-16.0,?,5.17µM*,4.61µM*
Cc1ccc(SCC(=O)OCC(=O)N(C)CC(=O)Nc2ccc(F)cc2)cc1C,-6.5%,12.9,-17.4%,7.4%,-1.6%
CC(=O)NC1=NN(C(C)=O)C(C)(c2ccc(Br)cc2)S1 (configuration not stated),?,45.2,18.4µM*,-20.4%,?
CCN(CC)c1nn2c(=O)c(C(=O)NCc3ccccc3Br)cnc2s1,nt,nt,nt,23.1µM*,?
CSCCC(C(=O)NCc1ccccc1)n1c(Cc2cc(F)cc(F)c2)nc2ccccc21 (configuration not stated),-24.7%,-21.8,-22.7%,?,?
COc1ccc2c(C)cc(Sc3nnnn3-c3ccccc3)nc2c1,6.6%,-94.7*,-0.7%,?,?
CCC(C)n1c(SCc2ccc([N+](=O)[O-])cc2)nc2ccsc2c1=O (configuration not stated),-14.5%,?,-11.5%,23.1µM*,20.6µM*
COc1ccc(N2C(=O)C3CCCN3C2c2cc(OC)c(OC)c(OC)c2)cc1 (configuration not stated),2.1%,-21.1,-11.4%,-15.5%,-15.2%
O=C(c1cccs1)n1nc(-c2cccnc2)nc1NCc1ccco1,?,-17.2,9.5%,-21.4%,-24.2%
CC1=CC(C)(C)N(S(=O)(=O)c2ccc(F)cc2)c2ccccc21,11.2µM*,64.4,?,25.9µM*,?
CCOc1ccccc1NC(=O)C1CCCN1S(=O)(=O)c1ccc2nc(-c3ccccc3)[nH]c2c1 (configuration not stated),nt,nt,nt,10.3µM*,6.51µM*
COC(=O)C1CCN(C(=O)COC(=O)c2cc(-c3ccccc3)nc3ccc(OC)cc23)CC1,-4.9%,-26.2,-16.2%,?,?
C=CCN(C(=O)c1csnn1)C(C(=O)NC1CCCCC1)c1ccc(F)cc1 (configuration not stated),2.2%,12.3,-1.2%,-0.6%,-2.9%
SMILES,HT1080NT lethal,IL-1B inflam inh,HT1080 IDH1KD tx,DT40 TDP1 CPT,TDP1 cell noCPT
CCN(CC)C(=O)c1ccc(COc2ccccc2Cl)cc1,-3.0%,-58.8*,-12.7%,?,?
COc1ccc(C2C(=O)N(C3CCCCC3)CC(=O)N2CC2COc3ccccc3O2)cc1 (configuration not stated),5.5%,-9.5,0.4%,?,?
O=C(c1ccco1)N1CCC2(CCCN(c3ccccn3)C2)CC1,nt,nt,nt,2.2%,?
CN1CCN(C(=O)C2=C[C@H](c3ccc(C(F)(F)F)cc3)C[C@H](OCc3ccc(CO)cc3)O2)CC1,-4.0%,-12.7,-0.2%,23.1µM*,?
Cc1cc(NS(=O)(=O)c2ccc(NC(=S)Nc3ccc(Cl)cc3C)cc2)no1,14.6%,-8.4,7.0%,14.5%,0.0%
CCOC(=O)N1CCN(S(=O)(=O)c2ccc(C(=O)NNc3nc4ccc(Cl)cc4s3)cc2)CC1,?,110.4,?,20.6µM*,20.6µM*
Cc1c(CCO)c(=O)n2n1CCCC2,12.4%,0.3,17.3%,-11.2%,-3.8%
O=C(COc1ccccc1)N1CCN(c2ccccc2)CC1,8.3%,7.8,16.3%,1.9%,1.4%
Cc1cc(-c2nc3ncccc3o2)ccc1NC(=O)c1ccc(Br)cc1,nt,nt,nt,-2.3%,-23.3%
CC(C)(C)C1CCc2c(sc(NC(=O)c3ccco3)c2C(N)=O)C1 (configuration not stated),-1.0%,-22.2,-13.0%,?,?
COc1cccc(/C=N/Nc2ccc(S(=O)(=O)O)cc2)c1O,11.3%,8.6,0.0%,1.5%,5.0%
O=C1NC[C@H](Cc2ccccc2)N(C[C@H]2CCCN2C[C@H](Cc2ccccc2)N2C[C@H](Cc3ccc(O)cc3)N(CC3CCCCCC3)C(=O)C2=O)C1=O,?,0.0,?,?,?
CCOc1ccc(CNS(=O)(=O)c2ccc3c(c2)CC(C)N3C(C)=O)cc1OC (configuration not stated),nt,nt,nt,13µM*,11.6µM*
Cc1nn2c([nH]c(=O)c3ccccc32)c1C=O,17.8µM*,10.0,?,?,-2.0%
COc1ccc(C(=O)CCN2CCCCCC2)cc1,?,-3.9,10µM*,3.16µM*,3.16µM*
C/C(=N\N1C(=O)CSC1=S)c1ccc(Br)cc1,10.7%,6.9,11.5%,6.8%,2.8%
O=C(CCC1N=C2c3ccccc3N=C(SCc3ccc(Cl)cc3)N2C1=O)NCCc1ccccc1 (configuration not stated),nt,nt,nt,18.4µM*,?
Cc1onc(-c2ccccc2)c1C(=O)N1CCCc2ccccc21,4.8%,42.2,-4.9%,?,16.4µM*
CCN(CC)C(=O)CSc1nnc(-c2ccc(S(=O)(=O)N3CCCC3)cc2)o1,9.4%,0.0,2.2%,-7.7%,-10.4%
CCOC(=O)c1cc(-c2ccc(/C=C3/C(=O)N(c4ccc(C(=O)O)cc4)N=C3C)o2)ccc1Cl,?,10.6,-5.9%,?,14.6µM*
CC(=O)c1c(C)[nH]c(C(=O)COC(=O)c2ccc(C)s2)c1C,-0.4%,20.1,-1.0%,11.6%,?
CC(=O)Nc1cc(-c2cccc(C(=O)NCCN(C)C)c2)cn2c(-c3ccc(F)c(Cl)c3)cnc12,16.4µM*,-11.4,20.6µM*,2.06µM*,1.46µM*
O=C(C=Cc1ccccc1)c1cccs1,6.8%,-20.0,-15.7%,18.4µM*,16.4µM*

# Screens: PubChem BioAssay, National Center for Advancing Translational Sciences (NCATS)
